# Target: BST2
# Assay: pooled miR-30 sensor sort-seq; sequence = guide strand
# Conditions: shRNA
# Also: reference of the scale not given here.
row,Sequence,sensor-assay potency score (higher = more potent)
1,TTTCTCTTCTCAGTCGCTCCAC,0.121
2,TTTGTCCTTGGGCCTTCTCTGC,-1.64
3,TTGATGGTGAAGATAATCAAGG,-1.58
4,TTCTCTTCTCAGTCGCTCCACC,-0.48
5,ATGTAGTGATCTCTCCCTCAAG,-1.69
6,ATTCTCACGCTTAAGACCTGGT,-0.0201
7,TTGTCCGCGATTCTCACGCTTA,-0.717
8,TCAGTCGCTCCACCTCTGCAGA,-1.23
9,TTCTCAGTCGCTCCACCTCTGC,-1.51

# Target: BTAF1
# Assay: as above
# Conditions: shRNA
row,Sequence,sensor-assay potency score (higher = more potent)
1,TTACTCAACAGTTCCATCCAAA,-0.305
2,TAACCAGTTCACACCATCCTGC,-0.839
3,TAGAACTTTCGGAAGTAGGTTC,-0.237
4,TAATACTATTTGTTGAAGCTGT,0.361
5,TAAGAGTACAATAATAGTCTTG,-0.191
6,TAGAGTGTAATTATACCTCTGT,0.377
7,TTTACTGCTTTTGACAACTTTG,-1.03
8,TTTTGATCTTGCATATTCCTGG,-0.211
9,TAGCTTCAACAGCTTGTCCTGC,-0.281
10,TACAGCAACAAAGTGCTCCTAA,0.633
11,TAAAGTATTAATTACATCCTGA,-0.104
12,TTGATCTTGCATATTCCTGGGC,0.499

# Target: BVES
# Assay: as above
# Conditions: shRNA
row,Sequence,sensor-assay potency score (higher = more potent)
1,TTGTGCATCTGAGTTGATCTAA,0.0688
2,TTCCTTTTCAATCTTTACCGGT,-0.474
3,ATTTGCTACATGAAAAACCAGA,-1.03
4,TTCTGCTCCTTCTTCTATCGGT,0.109
5,TTAGTCTTCTGAACAAATCTGG,0.0292
6,TTTCATACAAGAAAGGTTCTGA,0.905
7,TTCTTCTATCGGTTTCATCTTG,-0.512
8,TCTTCTATCGGTTTCATCTTGG,0.0355
9,TTATCATCTGCAATAATGGTGA,-0.542
10,TAGTCTTCTGAACAAATCTGGA,-1.1
11,TTATATCCAAGGCACATCGGTA,-1.03
12,TTTTTCACCTTTGTGCATCTGA,0.533

# Target: BZW1
# Assay: as above
# Conditions: shRNA
row,Sequence,sensor-assay potency score (higher = more potent)
1,TTAACTTGTTAAAAACCTGAGC,-0.612
2,TTCAAGAACAGCAGCAGCTTTT,-0.773
3,TAATACAGTCTTGAAACTGAGT,-0.709
4,TTACTTCATCTTCAAAACCTTT,-1.14
5,AATAATACAGTCTTGAAACTGA,0.296
6,TTATCCATGCTGACTTTCCGAA,-0.947
